Measured values published in PubChem BioAssay AID1285 (Columbia University Molecular Screening Center, 2008).
Screen size: about 190,000 compounds; about 1,600 (0.84%) were called active.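 The calls were made as follows: active = inhibition above a set limit, derived from the sample mean plus 3 SD (cut at about 45% in these data); inconclusive = one replicate passes the limit while the other fails; inactive = the rest.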 This excerpt belongs to a sample that is enriched for actives.

Test: APP 5'UTR translational reporter suppression – APP 5'UTR luciferase, SH-SY5Y cells, primary screen (AID 1285)
Settings: SH-SY5Y APP 5'UTR-luciferase reporter, luminescence; at 2 µM; hits give high values
For `CNc1ccc(NC(C)=O)cc1[N+](=O)[O-]`, the inhibition was -17.6% (inactive). For `O=C(Nc1ccnc(-c2ccncc2)n1)c1cccs1`, the inhibition was 5.8% (inactive). In the case of `O=C(Nc1cccc([N+](=O)[O-])c1)c1ccc2c(c1)OCO2`, the inhibition was -43.1% (inactive). With `CCN(CC)CCCNC(=O)Cn1cnc2sc(C)c(S(=O)(=O)N3CCN(c4ncccn4)CC3)c2c1=O` the inhibition was -10.4% (inactive). For `Cc1cc2c(c(=O)n1Cc1ccco1)C(c1ccccc1)C(C#N)=C(N)O2` (stereo not given), the inhibition was -7.5% (inactive). With `CC(C)(C)NC(=O)NC(=O)COC(=O)CCC1CCCCC1` the inhibition was 61.5% (active). With `COC(=O)Nc1nc2ccc(Sc3ccccc3)cc2[nH]1` the inhibition was 91.5% (active). With `COc1ccccc1OCCC(=O)OCC(=O)NC(=O)NC(C)(C)C` the inhibition was -5.5% (inactive). In the case of `CCOC(=O)N1CCN(C(=O)COc2ccc(Cl)cc2C)CC1`, the inhibition was 49.2% (active). With `O=c1c([N+](=O)[O-])cccn1Cc1ccc(F)cc1Cl` the inhibition was -2.2% (inactive). In the case of `Cc1cc(/C=N/NC(N)=O)c(C)n1C1CCCCC1`, the inhibition was -4.6% (inactive). With `COC(=O)CNC(=O)c1ccccc1F` the inhibition was -10.5% (inactive). In the case of `Cc1ccnc(NS(=O)(=O)c2ccc(NC(=O)c3ccc(S(=O)(=O)N4CCOCC4)cc3)cc2)n1`, the inhibition was 5.8% (inactive). In the case of `COc1ccc(NC(=S)NCCNC(C)=O)cc1`, the inhibition was -0.5% (inactive). In the case of `O=C1CCCc2c1nc(-c1cccc(Cl)c1)n2O`, the inhibition was 94.3% (active). In the case of `C[N+]1(CC(O)COc2ccccc2)CCN(C(=O)c2ccc([N+](=O)[O-])cc2)CC1` (stereo not given), the inhibition was 0.3% (inactive). With `COc1ccccc1NC(=O)C1=C(C)Nc2nc3ccccc3n2C1c1cccs1` (stereo not given) the inhibition was 91% (active). In the case of `C=CCn1c(C)cc(C2=NNC(=NCC)SC2)c1C`, the inhibition was 69.1% (active). With `C=CS(=O)c1sc(Cl)c(N2CCOCC2)c1[N+](=O)[O-]` (stereo not given) the inhibition was 83.2% (active). For `Cc1ccccc1CCN(CC(=O)NC1CCCCC1)C(=O)c1csnn1`, the inhibition was 11.3% (inactive). For `CCOc1cc(CNn2c(C)nnc2SCC(=O)NC(C)(C)C)ccc1OCC(=O)NC(C)(C)C`, the inhibition was 21.4% (inactive). With `COC(=O)c1c(C)oc2ccc(N(C(=O)Oc3ccccc3)S(=O)(=O)c3ccccc3)cc12` the inhibition was 0.2% (inactive). With `O=C(Nc1ccccc1C(=O)O)c1cc(S(=O)(=O)N2CCCCC2)cs1` the inhibition was -13.4% (inactive). For `CCOC(=O)c1[nH]c2c(c1C)C(=O)CC(c1ccc(N(C)C)cc1)C2` (stereo not given), the inhibition was -13.3% (inactive). With `Cc1ccc(-c2noc(CCC(N)=O)n2)cc1` the inhibition was 5.2% (inactive). For `COC(=O)CSc1nccc(-c2cccs2)n1`, the inhibition was 8.1% (inactive). For `O=C(CSc1ncn[nH]1)Nc1ccnc2ccccc12`, the inhibition was 4% (inactive). With `COc1ccc(C(=O)NN(C)c2nc(-c3ccccc3)cc(C)c2S(C)(=O)=O)cc1` the inhibition was -3.3% (inactive). In the case of `Cc1ccc(Oc2ccc(N)cc2)cc1`, the inhibition was 3.7% (inactive). With `CC(=O)N1CCN(S(=O)(=O)c2cccc(C(=O)NC3CCC(C)CC3)c2)CC1` (stereo not given) the inhibition was 2.6% (inactive). With `N#CC1=C(N)Oc2c(sc3ccccc23)C1c1ccco1` (stereo not given) the inhibition was 56.2% (active). For `CCCN=C1NC(=O)C(CC(=O)NCCc2ccc(OC)c(OC)c2)S1` (stereo not given), the inhibition was 74.7% (active). In the case of `CCOc1cnc(-c2c(-c3ccccc3Cl)noc2C)o1`, the inhibition was 16.9% (inactive). For `C=CCn1c(SCc2ccc(Cl)c(Cl)c2)nnc1C(CO)NC(=O)c1ccc(OC)cc1` (stereo not given), the inhibition was -13.3% (inactive). In the case of `COc1ccc(S(=O)(=O)N2CN(CCc3ccc(OC)c(OC)c3)c3nc4ccccc4nc32)cc1`, the inhibition was -3.7% (inactive). With `O=C(/C=C/c1ccc(N2CCOCC2)cc1)c1ccccc1` the inhibition was -140% (inactive). For `Cc1oc2c(c1C(=O)N1CCOCC1)C(=O)c1ccccc1C2=O`, the inhibition was 2.1% (inactive). In the case of `CC1(C)CC(=O)c2cnc3nc4ccccc4n3c2C1`, the inhibition was -8.9% (inactive). In the case of `CC(=O)Nc1nc(N(C)C)nc(N(C)C)n1`, the inhibition was 4.4% (inactive). In the case of `Cc1ccc(OCC(=O)N/N=C\c2ccco2)c(C)c1`, the inhibition was -0.4% (inactive). For `O=C(Cn1ncc(N2CCCC2)c(Br)c1=O)c1ccc(Cl)cc1`, the inhibition was -71.1% (inactive). For `CCCn1c(N)c(C(=O)CSc2nc3ccccc3c(=O)n2-c2ccc(OC)cc2)c(=O)[nH]c1=O`, the inhibition was -3.9% (inactive). For `COc1cc(/C=C2\SC(=S)N(Nc3ncc(C(F)(F)F)cc3Cl)C2=O)cc(OC)c1OC`, the inhibition was 0.7% (inactive). In the case of `COc1ccc(NC(=S)Nc2ccccc2Cl)cn1`, the inhibition was -6.6% (inactive). In the case of `O=C(CNC(c1ccccc1)c1ccccc1)Nc1ccc(F)cc1`, the inhibition was -7.4% (inactive). With `C/C=C/c1ccc(OCC(O)CN2CCCCCCC2)c(OC)c1` (stereo not given) the inhibition was -39% (inactive). For `CCN(CC)S(=O)(=O)c1ccc(N2CCCC2)c(NS(=O)(=O)c2cccs2)c1`, the inhibition was 7.7% (inactive). With `COc1ccc(N2CCN(C(=O)c3ccc4c(Cl)c5c(nc4c3)CCCC5)CC2)cc1` the inhibition was -5.5% (inactive). With `CCN(CC)CCCSc1nc2ccccc2s1` the inhibition was -15.1% (inactive). For `CCOc1ccccc1NC(=O)CCc1ccc(C)o1`, the inhibition was 9.7% (inactive). For `O=S(=O)(NCCc1ccncc1)c1ccccc1`, the inhibition was 16.4% (inactive). In the case of `S=c1[nH]nc(-c2cccnc2)n1/N=C/C(Cl)=C\c1ccccc1`, the inhibition was -36.5% (inactive). With `COc1cc(OC)cc(C(=O)N[C@H](C(=O)Nc2nc3ccccc3[nH]2)C(C)C)c1` the inhibition was 94.9% (active). With `CC(=O)Nc1ccc(OCC(=O)NCc2ccc(C)cc2)cc1` the inhibition was -8.4% (inactive). For `O=C(Nc1ccccc1Cl)/C(Cl)=C(\Cl)S(=O)c1ccccc1` (stereo not given), the inhibition was 93.8% (active). With `COc1ccc(OC)c(Cc2nnc(CCC(=O)NC3CCCC3)o2)c1` the inhibition was -10.4% (inactive). With `CCOC(=O)c1c(NC(=O)C2CC=CCC2C(=O)O)sc(C)c1CC` (stereo not given) the inhibition was -12.9% (inactive). For `C/C(=N\NC(=O)c1ccc(CSc2nc(C)cc(C)n2)cc1)C1CCCCC1`, the inhibition was -23.6% (inactive). For `CCOc1ccc(N2CC(C(=O)NCCN3C(=O)S/C(=C\c4cccnc4)C3=O)CC2=O)cc1` (stereo not given), the inhibition was -6% (inactive). With `C=CCc1ccc(OCC(O)CN2CCN(Cc3ccccc3)CC2)c(OC)c1` (stereo not given) the inhibition was -8.6% (inactive). In the case of `COc1cccc(/C=N/NC(=O)c2[nH]nc3c2CCc2ccccc2-3)c1O`, the inhibition was 79.7% (active). In the case of `Cc1cccc(-n2c(C)cc(/C=N\NC(=O)c3cccs3)c2C)c1`, the inhibition was -62.9% (inactive). For `C/C(=N\NC(=O)Cc1ccc(Cl)cc1)c1ccccn1`, the inhibition was 58.9% (active). In the case of `OCCC1CN(Cc2ccc3nsnc3c2)CCN1C1CCCCC1` (stereo not given), the inhibition was 0.3% (inactive). With `O=C(COc1cc(Cl)c(Cl)cc1Cl)NC(=O)NC1CCCC1` the inhibition was 45.2% (active). With `O=C(N/N=C/c1c(Cl)[nH]c2ccccc12)c1sc2ccccc2c1Cl` the inhibition was -4.8% (inactive). With `COc1ccc(CCNC(=O)CN(c2ccccc2)S(C)(=O)=O)cc1OC` the inhibition was -22.4% (inactive). With `COc1ccc(C)c(Cn2c(-c3nonc3N)nc3ccccc32)c1` the inhibition was 90.7% (active). For `OCCC1CN(Cc2ccc3nsnc3c2)CCN1C1CCCC1` (stereo not given), the inhibition was -9.3% (inactive). In the case of `O=C(CCN1C(=O)c2ccccc2C1=O)NNC(=O)c1ccc(Cl)cc1Cl`, the inhibition was -9.9% (inactive). With `CC(=O)c1ccc(Oc2cc(C)nc(-n3nc(C)cc3C)n2)cc1` the inhibition was 93.7% (active). In the case of `Cc1c(/C=N\NC(=O)c2cc3ccccc3o2)c2ccccc2n1C`, the inhibition was 78% (active). In the case of `O=C(NCc1ccc2c(c1)OCO2)c1ccc2c(c1)C(=O)N(CC1CCCO1)C2=O` (stereo not given), the inhibition was 3.9% (inactive). For `Cc1cc(C(=O)N/N=C/c2cc([N+](=O)[O-])cc(C)c2O)n[nH]1`, the inhibition was 87.3% (active). With `COc1ccc(Br)cc1/C=N/NC(=O)c1cccc(S(=O)(=O)N2CCOCC2)c1` the inhibition was -16.1% (inactive). In the case of `CCOC(=O)N1CCN(C(=O)CSc2ccc(Cl)cc2)CC1`, the inhibition was 5% (inactive). In the case of `COc1cc(/C=N\NC(=O)c2nonc2N)c(OC)cc1Br`, the inhibition was 1% (inactive). For `O=C(NNC(=S)Nc1ccccc1)c1cccc(S(=O)(=O)N2CCOCC2)c1`, the inhibition was -32.5% (inactive). With `CC1CC(C)CN(C(=O)CSc2ccsc2[N+](=O)[O-])C1` (stereo not given) the inhibition was -3.7% (inactive). With `CCOc1cccc(-n2nnnc2-c2ccc(OC)cc2)c1` the inhibition was 65.8% (active). In the case of `O=c1[nH]n(-c2cccc(Cl)c2)c2ncccc12`, the inhibition was -4.8% (inactive). In the case of `CC(C)(C)NC(=O)NC(=O)COC(=O)C1(C)CC1(Cl)Cl` (stereo not given), the inhibition was 12.7% (inactive). With `CSc1nc(N(C)NC(=O)c2cccc(C)c2)c2ccccc2n1` the inhibition was 96.7% (active). For `CCOc1c(Cl)cc(/C=N/O)cc1OC`, the inhibition was -23.6% (inactive). For `O=C(NCc1ccco1)C(=O)c1cn(CC(=O)N2CCCCCC2)c2ccccc12`, the inhibition was -1.5% (inactive). In the case of `CCCC(=O)Nc1nc2ccc(NC(=O)c3c(F)c(F)c(OC)c(F)c3F)cc2s1`, the inhibition was 88.8% (active). For `O=[N+]([O-])c1cccc(/C([O-])=C(/C(=S)Nc2ccccc2F)[n+]2ccccc2)c1`, the inhibition was -11.7% (inactive). In the case of `CCOC(=O)N1CCN(C(=O)COc2ccc(Br)cc2)CC1`, the inhibition was -13.6% (inactive). In the case of `Cc1ccc(NC(=O)c2ccc(Oc3ncccn3)cc2)cc1`, the inhibition was -39.8% (inactive). With `Clc1ccc(N/N=C/c2cccs2)nn1` the inhibition was -17.2% (inactive). With `Cc1ccccc1NC(=S)Nc1cccc([N+](=O)[O-])c1` the inhibition was 10.9% (inactive). With `CN1CCC(=NNC(=O)c2ccc(N(Cc3ccc(Cl)cc3)S(C)(=O)=O)cc2)CC1` the inhibition was -0.2% (inactive). With `CCCCC(C(=O)OCC(=O)c1ccc(OC)cc1)N1C(=O)c2ccccc2C1=O` (stereo not given) the inhibition was 7.1% (inactive). In the case of `O=C(NC(=S)Nc1ccc2oc(=O)ccc2c1)c1ccc(-c2cccc(Cl)c2Cl)o1`, the inhibition was 2.2% (inactive). For `CNC(=S)NNC(=O)c1cccn(Cc2ccccc2)c1=O`, the inhibition was 4.8% (inactive).
